# Source: PubChem BioAssay (National Center for Advancing Translational Sciences (NCATS))
# Compounds with a hit are over-represented: about 6.1% of the library has one in this group of screens.
# D1 potentiator – human D1 dopamine receptor positive modulation; potentiation, % at 10 µM; P21728; actives 0.036% (n = 360,000); HEK293 TREx D1 cells, calcium flux, dopamine EC20 potentiation; in the data active = potentiation above about 30%; also: 0% is about no effect
# D3 antag – D3 dopamine receptor (human) antagonism. P35462. max response, negative = inhibition, %. D3R cells, DiscoveRx beta-arrestin luminescence, antagonist mode; stronger effect = lower value. actives 2.5% (n = 360,000); in the data active = max response below about -50%; inconclusive = no clear call, values can overlap the other calls; also: % is scaled to controls: 0 for no effect and ±100 for the full control effect
# Target sequence (P35462 whole entry, looked up): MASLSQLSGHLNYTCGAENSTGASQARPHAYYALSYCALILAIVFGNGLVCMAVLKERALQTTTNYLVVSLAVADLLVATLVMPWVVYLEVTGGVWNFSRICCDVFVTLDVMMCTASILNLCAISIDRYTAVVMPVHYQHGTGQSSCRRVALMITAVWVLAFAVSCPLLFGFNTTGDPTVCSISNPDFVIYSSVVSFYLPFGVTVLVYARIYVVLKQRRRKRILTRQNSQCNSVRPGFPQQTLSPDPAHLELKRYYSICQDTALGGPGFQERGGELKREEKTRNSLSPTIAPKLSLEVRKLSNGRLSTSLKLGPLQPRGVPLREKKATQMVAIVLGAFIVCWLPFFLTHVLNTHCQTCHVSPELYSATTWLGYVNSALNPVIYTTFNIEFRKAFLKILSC
#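 Cells plated overnight at 1500 cells/well, then exposed to library compounds with dopamine controls for 90 minutes at 37 degrees C. DiscoveRx reagent added for 30–60 minutes at room temperature; luminescence read, quantitative HTS format.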
# D1 antag – antagonists of human D1 dopamine receptor; P21728; HEK293 TREx D1 cells, calcium flux, dopamine EC80; stronger effect = lower value; activity change, negative = inhibition, % at 10 µM; actives 3.2% (n = 360,000); in the data active = activity change below about -30%; also: % is scaled to controls: 0 for no effect and ±100 for the full control effect
#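 After overnight tetracycline induction at 30 C, force-coupled D1 HEK293 cells took up a no-wash calcium dye at room temperature. Compounds were added and monitored 180 s, and the response to EC80 dopamine was then recorded.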
# D1 agonist – human D1 receptor agonism | actives 1% (n = 360,000) | HEK293 T-REx D1 cells, calcium flux, agonist mode | activation, % at 2 µM; in the data active = activation above about 30%; also: 0% is about no effect
#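 Inducible HEK293 T-REx D1 cells, force-coupled to calcium signalling, were plated at 4000 cells/well with tetracycline and held overnight at 30 C. After no-wash calcium dye loading, compound-evoked calcium rise over 180 s flagged agonists.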
# ERG Ets-DNA blk – ERG Ets/DNA interaction inhibition; P11308; fluorescence polarization, His-ERG Ets domain / labelled DNA; Potency, µM (top dose mostly 76.9 µM), for inactives: at the highest dose FP activity, negative = inhibition, actives largely listed as inhibitors; actives 0.028% (n = 370,000); AID 624246; active = well fitted inhibition curve with a large enough effect in the polarisation, with a control signal flat; inconclusive = small, poorly fitted or top-dose-only effect, or effect the other way, or a change in a side signal; inactive = no such curve, though single readings can be large or run the other way; the % refers to the polarisation;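 also: polarization taken with two DNA probes labelled with fluorescein and Texas red; potency is read from the fitted curve at half-maximal effect; % of control where 0% means no effect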
#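 His-tagged ERG Ets domain (1 uM in the protein solution; 300mM KCl, 50mM Tris-HCl, 1mM EDTA, 1mM DTT, pH 7.5) received compound, then a probe mix of 5 nM fluorescein-DNA and 100nM Texas-615-DNA. Fluorescence polarization was read for both dyes.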
# D3 ag – agonists of human D3 dopamine receptor; max activation, %; actives 0.58% (n = 410,000); P35462; D3R DiscoveRx beta-arrestin cells, luminescence, 90 min; in the data active = max activation above about 30%; also: 0% is about no effect
#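 Agonist mode: compounds and dopamine controls were applied to plated cells for 90 min at 37 degrees C after an overnight attachment at 1500 cells/well. Luminescent read-out followed 30 - 60 minutes at room temperature with DiscoveRx detection reagent.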
# An asterisk follows results filed as active; ? = inconclusive; · = no result given.
SMILES,D1 potentiator,D3 antag,D1 antag,D1 agonist,ERG Ets-DNA blk,D3 ag
Cn1c(-c2ccccc2)cnc1N,-1.1,-116.6*,9.6,0.9,-2.3%,-3.1
OC(COc1ccccc1)CN1CCN(C(c2ccccc2)c2ccccc2)CC1 (stereo not given),-12.7,-95.5*,-6.4,3.6,-2.2%,-27.4
Cc1ccc(Oc2ccc(S(=O)(=O)Nc3ccc(C(=O)O)cc3)cc2)cc1,-3.5,0.6,-41.7*,2.2,7.4%,-10.1
COc1cccc(CN2CCN(c3cccc(C(F)(F)F)c3)CC2)c1OC,-4.5,-73.4*,-8.5,1.1,-4.0%,-28.5
COc1cccc(CNS(=O)(=O)c2cc3c4c(c2)CCN4C(=O)CC3)c1,-5.2,-71.8*,9.8,2.7,0.8%,-28.9
C[C@@H](C(=O)Nc1ccc2ccccc2c1)[C@H]1C[C@]1(C)[C@H](NC(=O)c1cccnc1)c1ccccc1,-1.1,-50.1*,-15.5,-2.3,3.3%,0.3
Cc1ccc(C)n1-c1ccc(C(=O)NC2CCN(Cc3ccccc3)CC2)cc1,-3.5,-52.1*,-29.7,4.7,-9.9%,-48.6
O=C(O)c1ccc(CSc2nc(-c3ccc(Cl)cc3)cc(C(F)(F)F)n2)cc1,-3.0,-16.1,-4.4,36.6*,·,11.5
O=C(Cn1nnc(-c2ccccc2)c1COc1ccc2ccccc2c1)NCC1CC1,·,?,·,·,·,-9.8
CN(C)S(=O)(=O)c1cccc(NC(=S)N/N=C/c2cc(Br)ccc2O)c1,-17.8,?,-10.7,47.2*,6.1%,5.6
CNc1nc(Oc2ccccc2C(=O)OC)nc(SC)n1,-5.3,-8.8,-40.3*,1.2,-5.1%,0.1
Cc1ccc2c(C)c(C(=O)N(C)C(C)c3ccon3)oc2c1C (stereo not given),-0.9,12.0,-39.3*,2.1,31.6µM*,-0.7
COc1ccc(NC(=O)C(F)(OC)C(F)(F)F)c(OC)c1 (stereo not given),1.7,-25.1,0.7,2.3,·,10.1
COc1ccc2c(c1OC)C(=O)OC2,-5.2,12.7,3.2,4.5,3.5%,0.7
Cc1nnc(SCc2cc([N+](=O)[O-])cc3c2OCOC3)n(N)c1=O,-6.4,9.3,-42.1*,2.2,0.5%,3.9
O=C(CSC1=Nc2ccccc2C2CC=NN12)Nc1ccc2c(c1)OCO2 (stereo not given),2.6,-50.2*,8.4,2.7,-2.9%,-16.0
O=C(COC(=O)C1CCC(=O)N1)Nc1ccc(Cl)cc1Cl (stereo not given),-7.0,12.3,5.6,-0.1,12.2%,-7.6
COC(=O)c1ccccc1CON1C(=O)C(C)(C)N(OCc2ccccc2C(=O)OC)C(=O)C1(C)C,-6.8,15.3,-13.1,0.9,1.1%,19.2
O=C(C1CCN(S(=O)(=O)c2ccc(Cl)c(C(F)(F)F)c2)CC1)N1CCC1,·,2.3,-11.5,19.4,-5.9%,0.8
CC1(C)CC(=O)C(C=Nc2ccc(O)c(N=CC3=C(O)CC(C)(C)CC3=O)c2)=C(O)C1,-0.6,4.3,28.0,1.2,11.2%,8.6
COc1ccc(NC(=O)CN(C)C(=O)c2ccc(S(=O)(=O)N3CCOCC3)cc2)cc1,·,-16.0,·,·,·,-3.7
N#C/C(=C\c1c[nH]c2ccccc12)C(N)=O,-2.9,8.8,11.7,1.0,10.0%,0.1
CC1=CC(C)(C)NC(=S)N1c1ccc([N+](=O)[O-])cc1,·,-13.7,·,·,9.0%,0.6
CCN1CCN(C(=O)c2cnn3c(C(F)F)cc(-c4ccc(C)cc4)nc23)CC1,-4.1,-56.1*,10.7,1.2,12.2%,4.1
Cc1ccc(C2C(C#N)=C(N)SC(N)=C2C#N)cc1,-1.9,-0.9,0.5,17.9,2.5%,3.8
SMILES,D1 potentiator,D3 antag,D1 antag,D1 agonist,ERG Ets-DNA blk,D3 ag
CCCCn1nnnc1C(c1ccccc1)N1CCN(Cc2c(F)cccc2Cl)CC1 (stereo not given),·,?,·,·,·,-5.9
CC(=O)Nc1ccc(NC(=O)C(NS(=O)(=O)c2cccc3nsnc23)C(C)C)cc1 (stereo not given),-1.5,-2.2,30.0,1.3,-3.0%,1.9
CCC(CC)NC(=O)COC(=O)c1cc(SC)ccc1Cl,0.1,-1.7,1.4,1.8,12.6µM*,-2.8
O=C(NN1CCOCC1)c1cc(Cl)ccc1Cl,11.8,1.6,1.1,3.7,-3.4%,-5.4
COc1ccc(CCNc2ccc(S(N)(=O)=O)cn2)cc1,-1.1,11.5,-4.2,2.5,-5.6%,-4.3
CN(C(=O)c1ccc2c(Cl)c3c(nc2c1)CCC3)c1ccccc1F,4.6,·,2.1,6.7,2.4%,-14.5
Cc1ccc2nc(-c3ccc(C#N)cc3)c(Cc3cccc(Cl)c3)n2c1,·,-52.6*,·,·,·,-14.1
NC(=O)CC(NC(=O)Cc1cccc2ccccc12)c1ccc(NCc2ccccn2)c([N+](=O)[O-])c1 (stereo not given),3.7,1.3,0.1,0.9,-9.6%,-11.0
CCOC(=O)N1CCN(C(=O)COC(=O)c2ccc([N+](=O)[O-])cc2Cl)CC1,1.6,5.6,-11.2,4.9,-23.0%,4.4
CCC(=O)N(CC)c1nc(-c2ccc(OC)cc2)cs1,-0.8,80.5,-47.1*,112.7*,-3.0%,4.1
COC(=O)Cn1c(CN2CCC(Cc3ccccc3)CC2)nc2c1c(=O)n(C)c(=O)n2C,-6.8,10.5,-36.2*,16.7,·,-2.3
c1ccc2c(c1)nc(N1CCCCCC1)c1nncn12,·,-27.2,·,·,·,-2.1
Cc1cc(N/N=C/c2ccncc2)nc2ccccc12,-3.9,7.3,·,-1.6,1.6%,-4.2
Cc1cc(=O)oc2cc(OCC(O)CN3CCN(c4ccccc4)CC3)ccc12 (stereo not given),-2.9,0.0,-14.3,1.1,-0.7%,37.1*
COc1ccc(-c2ccc(=O)n(CC(=O)Nc3ccc4c(c3)OCCO4)n2)cc1,-4.3,-21.2,-8.9,1.2,1.9%,-3.5
O=C(c1ccccc1)N1CCN(C(=O)c2cccnc2)CC1,-8.8,-8.2,-1.7,2.5,14.2%,1.2
COc1ccc(-c2c(NC(=O)CC(C)C)n(C)c3ccccc3c2=O)cc1OC,-5.0,-17.8,19.5,4.2,4.2%,-4.1
COc1ccc(C(=O)NC(=S)Nc2ccc(Cl)c(C(=O)O)c2)cc1,5.8,-17.4,7.9,-2.1,14.2%,-5.9
CCOC(=O)c1oc2ccc(S(=O)(=O)n3nc(-c4ccccc4)cc3N)cc2c1C,-2.6,17.7,-34.0*,2.0,-2.2%,-0.5
COc1ccc(-c2noc(C3CCCN(C(=O)c4cccc(C)c4)C3)n2)cc1 (stereo not given),-14.3,-4.8,-21.9,4.4,13.7%,3.8
S=C(NC1CCCC1)N1CCN(c2ccc(Cl)cc2)CC1,-4.9,-6.8,-46.2*,4.6,-13.9%,-0.2
O=C(c1cc(Cl)nc2ccccc12)N1CCN(Cc2ccc3c(c2)OCO3)CC1,-4.6,10.2,-1.8,-0.5,-2.9%,0.9
